Laboratory results from PubChem BioAssay AID1159580 (chemical genetic matrix, 2015).
Out of some 5,500 compounds screened, about 2,000 (36%) were called active. Another 18% or so got no clear call; they are omitted. No stated cut-off is given here; in the data, active means normalized growth mostly below about 0.91 (no sharp cut-off); inconclusive means no clear call, values can overlap the other calls; inactive means mostly above about 0.92. This is one part of the list.

Assay: chemical genetic growth profiling, strain panel (AID 1159580);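 further: tested at 20 µM; growth read once vehicle control cultures reached saturation at 30 °C; 1 = growth at the plate median or of vehicle wells; lower values mean less growth of the strain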
Details: growth OD
[1] = S. cerevisiae deletion strains, locus YAL013W, strain DEP1, active compounds read low
[2] = S. cerevisiae deletion strains, locus YBR229C, strain ROT2, active compounds read low
[3] = S. cerevisiae deletion strains, locus YDL101C, strain DUN1, active compounds read low
[4] = S. cerevisiae deletion strains, locus YDR150W, strain NUM1, active compounds read low
[5] = S. cerevisiae deletion strains, locus YEL061C, strain CIN8, active compounds read low
[6] = S. cerevisiae deletion strains, locus YGR078C, strain PAC10, active compounds read low
[7] = S. cerevisiae deletion strains, locus YHR030C, strain SLT2, active compounds read low
[8] = S. cerevisiae deletion strains, locus YHR087W, strain rtc3, active compounds read low
[9] = S. cerevisiae deletion strains, locus YJL187C, strain SWE1, active compounds read low
[10] = S. cerevisiae deletion strains, locus YJR043C, strain POL32, active compounds read low
[11] = S. cerevisiae deletion strains, locus YJR075W, strain HOC1, active compounds read low
[12] = S. cerevisiae deletion strains, locus YKL190W, strain CNB1, active compounds read low
[13] = S. cerevisiae deletion strains, locus YLR039C, strain RIC1, active compounds read low
[14] = S. cerevisiae deletion strains, locus YLR058C, strain SHM2 (second series), active compounds read low
[15] = S. cerevisiae deletion strains, locus YLR085C, strain ARP6, active compounds read low
[16] = S. cerevisiae deletion strains, locus YLR262C, strain YPT6, active compounds read low
[17] = S. cerevisiae deletion strains, locus YML094W, strain GIM5, active compounds read low
[18] = S. cerevisiae deletion strains, locus YMR219W, strain ESC1, active compounds read low
[19] = S. cerevisiae deletion strains, locus YMR263W, strain SAP30, active compounds read low
[20] = S. cerevisiae deletion strains, locus YMR307W, strain GAS1, active compounds read low
[21] = S. cerevisiae deletion strains, locus YNL153C, strain GIM3, active compounds read low
[22] = S. cerevisiae deletion strains, locus YNL298W, strain CLA4 (second series), active compounds read low
[23] = S. cerevisiae deletion strains, locus YNL322C, strain KRE1, active compounds read low
[24] = S. cerevisiae deletion strains, locus YNR030W, strain Alg12, active compounds read low
[25] = S. cerevisiae deletion strains, locus YOL006C, strain TOP1, active compounds read low
[26] = S. cerevisiae deletion strains, locus YPL055C, strain LGE1, active compounds read low
[27] = S. cerevisiae deletion strains, locus YPL241C, strain CIN2, active compounds read low
[28] = S. cerevisiae deletion strains, locus YPR135W, strain CTF4, active compounds read low

Measured: normalized growth

CN1C/C(=C\c2ccccc2Cl)C(=O)/C(=C/c2ccccc2Cl)C1
inactive: [1] 0.953 | [4] 0.942 | [9] 0.942 | [10] 0.971 | [14] 0.958 | [19] 0.937 | [21] 0.958 | [23] 0.957 | [26] 0.92
active: [2] 0.911 | [3] 0.825 | [5] 0.699 | [6] 0.873 | [7] 0.27 | [8] 0.888 | [11] 0.831 | [12] 0.789 | [13] 0.447 | [15] 0.462 | [16] 0.655 | [17] 0.691 | [18] 0.909 | [20] 0.419 | [22] 0.523 | [24] 0.756 | [25] 0.562 | [27] 0.676 | [28] 0.422

CN(C)/C=C1\C(=O)c2ccccc2N(C)S1(=O)=O
inactive: [1] 1 | [2] 0.994 | S. cerevisiae deletion strains, locus YCL061C, strain MRC1, active compounds read low 0.999 | [3] 0.999 | S. cerevisiae deletion strains, locus YDL134C, strain PPH21, active compounds read low 0.987 | [4] 1.02 | [5] 1.01 | [6] 0.982 | [7] 0.907 | [8] 0.954 | [10] 0.989 | [11] 0.949 | [12] 1.01 | [13] 0.84 | [14] 0.983 | [15] 1.06 | [16] 0.906 | [17] 1.02 | [18] 1 | [19] 1 | [20] 0.859 | [21] 0.997 | [22] 0.97 | [23] 0.999 | [24] 0.98 | [25] 0.946 | [26] 1.13 | [27] 1.01 | [28] 0.761 | S. cerevisiae strains, strain wild type, active compounds read low 0.991

O=C(Nc1ccccc1C(=O)Nc1ccc(Br)cc1)c1ccccc1
inactive: [1] 1.01 | [2] 1.02 | [3] 1.05 | [4] 1 | [5] 0.998 | [6] 1.02 | S. cerevisiae deletion strains, locus YGR229C, strain SMI1, active compounds read low 1.03 | [7] 1.03 | [8] 1.03 | [9] 1.01 | [10] 1.03 | [11] 0.997 | [12] 1.03 | [13] 1.02 | [14] 1.02 | [15] 1 | [16] 1.03 | [17] 1.01 | [18] 1.01 | [19] 1.03 | [21] 1.03 | [22] 1.06 | [23] 1.02 | [24] 1.02 | [26] 1.08 | [27] 1.01 | [28] 1.17

O=C(C=C(O)c1ccc(Br)cc1)C(=O)Nc1ccccc1
active: S. cerevisiae deletion strains, locus YAR019C, strain CDC15, active compounds read low 0.489 | S. cerevisiae deletion strains, locus YBL105C, strain PKC1, active compounds read low 0.637 | S. cerevisiae deletion strains, locus YBR135W, strain CKS1, active compounds read low 0.686 | S. cerevisiae deletion strains, locus YBR136W, strain MEC1, active compounds read low 0.851 | S. cerevisiae deletion strains, locus YBR160W, strain CDC28, active compounds read low 0.893 | S. cerevisiae deletion strains, locus YDL017W, strain CDC7, active compounds read low 0.683 | S. cerevisiae deletion strains, locus YDL028C, strain MPS1, active compounds read low 0.834 | [3] 0.379 | S. cerevisiae deletion strains, locus YDL108W, strain KIN28, active compounds read low 0.874 | S. cerevisiae deletion strains, locus YDL132W, strain cdc53, active compounds read low 0.76 | S. cerevisiae deletion strains, locus YDL214C, strain PRR2, active compounds read low 0.145 | S. cerevisiae deletion strains, locus YDR052C, strain DBF4, active compounds read low 0.849 | S. cerevisiae deletion strains, locus YDR054C, strain cdc34, active compounds read low 0.581 | S. cerevisiae deletion strains, locus YDR226W, strain ADK1, active compounds read low 0.869 | S. cerevisiae deletion strains, locus YDR477W, strain SNF1, active compounds read low 0.105 | S. cerevisiae deletion strains, locus YER123W, strain YCK3, active compounds read low 0.124 | S. cerevisiae deletion strains, locus YER133W, strain GLC7, active compounds read low 0.229 | S. cerevisiae deletion strains, locus YFL009W, strain cdc4, active compounds read low 0.7 | S. cerevisiae deletion strains, locus YFL029C, strain CAK1, active compounds read low 0.439 | S. cerevisiae deletion strains, locus YFR003C, strain YPI1, active compounds read low 0.718 | S. cerevisiae deletion strains, locus YFR019W, strain FAB1, active compounds read low 0.128 | S. cerevisiae deletion strains, locus YFR028C, strain CDC14, active compounds read low 0.448 | S. cerevisiae deletion strains, locus YGR040W, strain KSS1, active compounds read low 0.109 | S. cerevisiae deletion strains, locus YGR052W, strain FMP48, active compounds read low 0.132 | S. cerevisiae deletion strains, locus YGR092W, strain DBF2, active compounds read low 0.104 | [7] 0.148 | S. cerevisiae deletion strains, locus YHR079C, strain IRE1, active compounds read low 0.159 | S. cerevisiae deletion strains, locus YHR082C, strain KSP1, active compounds read low 0.136 | S. cerevisiae deletion strains, locus YHR205W, strain SCH9, active compounds read low 0.0311 | S. cerevisiae deletion strains, locus YIL147C, strain SLN1, active compounds read low 0.848 | S. cerevisiae deletion strains, locus YJL095W, strain BCK1, active compounds read low 0.136 | S. cerevisiae deletion strains, locus YJL128C, strain PBS2, active compounds read low 0.483 | S. cerevisiae deletion strains, locus YJL157C, strain FAR1, active compounds read low 0.113 | S. cerevisiae deletion strains, locus YJR016C, strain ILV3, active compounds read low 0.156 | S. cerevisiae deletion strains, locus YJR066W, strain TOR1 (second series), active compounds read low 0.115 | S. cerevisiae deletion strains, locus YJR066W, strain TOR1, active compounds read low 0.122 | S. cerevisiae deletion strains, locus YKL048C, strain ELM1, active compounds read low 0.136 | S. cerevisiae deletion strains, locus YKL067W, strain YNK1, active compounds read low 0.127 | S. cerevisiae deletion strains, locus YKL101W, strain HSL1, active compounds read low 0.103 | S. cerevisiae deletion strains, locus YKL193C, strain SDS22, active compounds read low 0.761 | S. cerevisiae deletion strains, locus YKL203C, strain TOR2, active compounds read low 0.142 | S. cerevisiae deletion strains, locus YLR113W, strain HOG1, active compounds read low 0.145 | S. cerevisiae deletion strains, locus YLR133W, strain CKI1, active compounds read low 0.127 | S. cerevisiae deletion strains, locus YLR403W, strain SFP1, active compounds read low 0.00467 | S. cerevisiae deletion strains, locus YML070W, strain DAK1, active compounds read low 0.129 | S. cerevisiae deletion strains, locus YMR001C, strain CDC5, active compounds read low 0.449 | S. cerevisiae deletion strains, locus YMR205C, strain PFK2 (second series), active compounds read low 0.118 | S. cerevisiae deletion strains, locus YMR277W, strain FCP1, active compounds read low 0.728 | S. cerevisiae deletion strains, locus YNL006W, strain LST8, active compounds read low 0.158 | S. cerevisiae deletion strains, locus YNL020C, strain ARK1, active compounds read low 0.109 | S. cerevisiae deletion strains, locus YNL161W, strain CBK1, active compounds read low 0.77 | S. cerevisiae deletion strains, locus YNL183C, strain NPR1, active compounds read low 0.131 | S. cerevisiae deletion strains, locus YNL207W, strain RIO2, active compounds read low 0.824 | S. cerevisiae deletion strains, locus YNL222W, strain SSU72, active compounds read low 0.786 | S. cerevisiae deletion strains, locus YNL307C, strain MCK1 (second series), active compounds read low 0.114 | S. cerevisiae deletion strains, locus YOL078W, strain AVO1, active compounds read low 0.76 | S. cerevisiae deletion strains, locus YOL136C, strain PFK27, active compounds read low 0.109 | S. cerevisiae deletion strains, locus YOR061W, strain CKA2, active compounds read low 0.0904 | S. cerevisiae deletion strains, locus YOR119C, strain RIO1, active compounds read low 0.134 | S. cerevisiae deletion strains, locus YOR231W, strain MKK1, active compounds read low 0.14 | S. cerevisiae deletion strains, locus YOR329C, strain SCD5, active compounds read low 0.79 | S. cerevisiae deletion strains, locus YPL031C, strain PHO85, active compounds read low 0.105 | S. cerevisiae deletion strains, locus YPL153C, strain RAD53, active compounds read low 0.103 | S. cerevisiae deletion strains, locus YPL204W, strain HRR25, active compounds read low 0.114 | S. cerevisiae deletion strains, locus YPL209C, strain IPL1, active compounds read low 0.646 | S. cerevisiae deletion strains, locus YPL256C, strain CLN2, active compounds read low 0.17 | S. cerevisiae deletion strains, locus YPR025C, strain CCL1, active compounds read low 0.871 | S. cerevisiae deletion strains, locus YPR106W, strain ISR1, active compounds read low 0.513 | S. cerevisiae deletion strains, locus YPR111W, strain DBF20, active compounds read low 0.724 | S. cerevisiae deletion strains, strain NNK1, active compounds read low 0.106 | S. cerevisiae deletion strains, strain TSCII, active compounds read low 0.39

c1ccc2cc(CC3=NCCN3)ccc2c1
inactive: S. cerevisiae deletion strains, locus YAL040C, strain CLN3, active compounds read low 1.01 | S. cerevisiae deletion strains, locus YCL061C, strain MRC1 (second series), active compounds read low 1 | S. cerevisiae deletion strains, locus YDR363W, strain ESC2, active compounds read low 1.02 | S. cerevisiae deletion strains, locus YER002W, strain NOP16, active compounds read low 0.998 | [6] 1.01 | [20] 1 | S. cerevisiae deletion strains, locus YNL128W, strain TEP1, active compounds read low 1 | [21] 0.982 | S. cerevisiae deletion strains, locus YNL175C, strain NOP13, active compounds read low 1.01 | S. cerevisiae deletion strains, locus YNL197C, strain WHI3, active compounds read low 1.02 | S. cerevisiae deletion strains, locus YNL224C, strain SQS1, active compounds read low 1.01 | S. cerevisiae deletion strains, locus YOR083W, strain WHI5 (second series), active compounds read low 1 | [26] 1.01 | [27] 0.996
